Experimental data as given in PubChem BioAssay (EPA / NIEHS).
Active and inactive are the calls of the source. Rule for the calls: active = hit-call score of the fitted dose curve at least 0.9, where 1 is the maximum; inactive = score below 0.9.

How the values were obtained:
[1] = ATG_AP_1_CIS: Attagene CIS-FACTORIAL HepG2 Assay for human Activator Protein 1 (AP-1) (AID 2282931); settings: HepG2 Attagene cis-factorial AP-1 reporter mRNA; actives raise or lower the signal
Procedure, shortened: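 Multiplexed HepG2 reporter assay, 24 h dosing. mRNA induction detected by RT-PCR plus capillary electrophoresis. Activity fitted in both directions against DMSO.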

[2] = ATG_AP_2_CIS: Attagene CIS-FACTORIAL HepG2 Assay for human Activator Protein 2 (AP-2) (AID 2282932); settings: HepG2 AP-2 cis-reporter, Attagene transcription factor profiling; actives raise or lower the signal
Procedure, shortened: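 HepG2, transient MRTU transfection, cis-regulated reporters; 24 h compound exposure; RNA isolated, RT-PCR, 6-FAM labelling, HpaI digest, CE fluorescence. DMSO = negative control/baseline, bidirectional fit.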

[3] = ATG_BRE_CIS: Attagene CIS-FACTORIAL HepG2 Assay for human Bone Morphogenetic Protein (BMP) Response Element (BRE) (AID 2282933); settings: HepG2 BMP response element reporter, Attagene transcription factor profiling; actives raise or lower the signal
Procedure, shortened: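 A HepG2 multiplex reporter system measured inducible reporter mRNA 24 h post-dosing. Detection: RT-PCR, 6-FAM primer extension, HpaI digestion, capillary electrophoresis. Activity fitted bidirectionally relative to DMSO.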

[4] = biological target: Transcription factor E2F1 (Homo sapiens) (UniProt Q01094); test: ATG_E2F_CIS: Attagene CIS-FACTORIAL HepG2 Assay for human E2F Transcription Factor 1 (AID 2282935); settings: HepG2 Attagene cis-reporter, E2F reporter RNA transcripts; actives raise or lower the signal
Procedure, shortened: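 Cis-element reporter mRNA induction in transiently transfected HepG2, 24 h exposure. Activity fitted in both directions relative to DMSO negative control.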

[5] = ATG_EGR_CIS: Attagene CIS-FACTORIAL HepG2 Assay for human Early Growth Response 1 (EGR1) (AID 2282938); settings: HepG2 Attagene CIS-FACTORIAL EGR reporter mRNA; actives raise or lower the signal
Procedure, shortened: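 Activity is taken as induction or loss of reporter mRNA versus DMSO, fitted bidirectionally. Transcripts from cis-regulated reporter units in transiently transfected HepG2 were measured after 24 h by RT-PCR with capillary electrophoresis.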

[6] = ATG_M_19_CIS: Attagene CIS-FACTORIAL HepG2 Assay for M19 Transcription Factor (Internal Marker) (AID 2282939); settings: HepG2 Attagene CIS-FACTORIAL M19 internal marker reporter; actives raise or lower the signal
Procedure, shortened: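 Chemical-treated HepG2 (24 h) with MRTU constructs; reporter transcripts detected by fluorescent RT-PCR fragment analysis on capillary electrophoresis. Internal background marker, DMSO as baseline.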

[7] = ATG_ERE_CIS: Attagene CIS-FACTORIAL HepG2 Assay for Estrogen Response Element (ERE) (AID 2282940); settings: HepG2 ERE cis-reporter, Attagene RNA transcript; actives raise or lower the signal
Procedure, shortened: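 Human liver cells (HepG2) bearing transiently transfected, promoter-regulated reporter units were exposed 24 h. Reporter mRNA induction was detected by capillary electrophoresis of labelled RT-PCR products and fitted bidirectionally to DMSO.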

[8] = ATG_Ets_CIS: Attagene CIS-FACTORIAL HepG2 Assay for human Erythroblast Transformation Specific (ETS) (AID 2282941); settings: HepG2 ETS cis-reporter transcription, actives raise or lower the signal
Procedure, shortened: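 Human HepG2 hepatoma cells were transiently transfected with promoter-driven reporter constructs and treated for 24 hours. Reporter transcripts were quantified by RT-PCR with fluorescent primer extension; bidirectional curve fitting used DMSO as reference.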

[9] = biological target: Hepatocyte nuclear factor 3-beta (Homo sapiens) (UniProt Q9Y261); test: ATG_FoxA2_CIS: Attagene CIS-FACTORIAL HepG2 Assay for human Forkhead box A2 (FOXA2) (AID 2282942); settings: HepG2 cis-reporter transcription factor activity, 24 h; actives raise or lower the signal
Procedure, shortened: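 Reporter transcript induction is measured by fluorescence after capillary electrophoresis of RT-PCR products from HepG2 cells exposed 24 h. Cis-regulated reporter units report endogenous factor activity; curves fitted both directions against DMSO.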

[10] = ATG_FoxO_CIS: Attagene CIS-FACTORIAL HepG2 Assay for human Forkhead box O (FoxO) (AID 2282943); settings: HepG2 Attagene cis-reporter, FoxO element, mRNA; actives raise or lower the signal
Procedure, shortened: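 Endogenous transcription factor activity read from multiplexed cis-promoter reporter transcripts in transiently transfected HepG2, 24 h after dosing. Reporter RNA measured via RT-PCR plus capillary electrophoresis of FAM-labeled products; gain or loss relative to DMSO.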

[11] = ATG_GATA_CIS: Attagene CIS-FACTORIAL HepG2 Assay for human GATA Binding Protein (AID 2282944); settings: HepG2 GATA cis-element reporter, Attagene multiplex mRNA; actives raise or lower the signal
Procedure, shortened: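 Transfected cis-reporter HepG2 cells were treated with chemicals for 24 hours. Total RNA was then converted to cDNA, amplified with reporter-specific primers and analysed by fluorescent capillary electrophoresis, using DMSO-treated wells as baseline.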

[12] = ATG_GLI_CIS: Attagene CIS-FACTORIAL HepG2 Assay for human Zinc Finger Protein GLI1 (AID 2282945); settings: HepG2, Attagene cis-factorial reporter mRNA, GLI element; actives raise or lower the signal
Procedure, shortened: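 Bidirectional curve fits relative to DMSO, using reporter mRNA levels from RT-PCR plus capillary electrophoresis. Cells were HepG2 transiently carrying cis-regulated reporter constructs, harvested 24 h after dosing.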

[13] = biological target: Bile acid receptor (Homo sapiens) (UniProt Q96RI1); test: ATG_IR1_CIS: Attagene CIS-FACTORIAL HepG2 Assay for human Nuclear Receptor Subfamily 1 Group H Member 4 (NR1H4), IR1 submotif (AID 2282946); settings: IR1 reporter transcription, actives raise or lower the signal
Procedure, shortened: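 Cells (human HepG2) carry transiently transfected cis-promoter reporter transcription units. Compounds are incubated 24 h, total RNA is reverse-transcribed and amplified, and labelled fragments are resolved by capillary electrophoresis. Curves use DMSO as baseline.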

[14] = ATG_ISRE_CIS: Attagene CIS-FACTORIAL HepG2 Assay for human Interferon Regulatory Factor 1 (IRF1) binding to an Interferon-Stimulated Response Element (ISRE) (AID 2282948); settings: HepG2 ISRE cis-reporter (Attagene), mRNA transcription readout; actives raise or lower the signal
Procedure, shortened: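 Cell-based cis-reporter assay; HepG2; 24 h exposure; reporter mRNA by RT-PCR plus capillary electrophoresis fluorescence; activity in either direction scored relative to DMSO.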

[15] = ATG_M_32_CIS: Attagene CIS-FACTORIAL HepG2 Assay for M32 Transcription Factor (Internal Marker) (AID 2282949); settings: HepG2 Attagene cis-factorial M32 reporter, mRNA; actives raise or lower the signal;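 note: background control marker of the multiplexed CIS panel rather than a real target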
Procedure, shortened: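 HepG2 cells transiently transfected with multiplexed cis-regulated reporter units, dosed 24 h. Reporter mRNA quantified by RT-PCR, 6-FAM labelling, HpaI digestion and capillary electrophoresis; bidirectional fit vs DMSO.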

[16] = ATG_M_06_CIS: Attagene CIS-FACTORIAL HepG2 Assay for M06 Transcription Factor (Internal Marker) (AID 2282950); settings: HepG2 Attagene CIS-FACTORIAL M06 internal marker reporter; actives raise or lower the signal
Procedure, shortened: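 Cells (HepG2, transiently carrying cis-driven reporter units) receive chemical for 24 h before RNA isolation. Reporter cDNA is PCR-amplified, FAM-labelled by primer extension, HpaI-digested and sized on a capillary analyser.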

[17] = ATG_E_Box_CIS: Attagene CIS-FACTORIAL HepG2 Assay for human Enhancer Box (E-box) (AID 2282936); settings: HepG2 E-box cis-reporter transcription, actives raise or lower the signal
Procedure, shortened: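 Cells: HepG2 (human liver), transient MRTU transfection. Exposure 24 h. RNA → oligo(dT) RT → PCR → 6-FAM label → HpaI → CE. Activity fitted both directions relative to DMSO.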

[18] = ATG_GRE_CIS: Attagene CIS-FACTORIAL HepG2 Assay for human Glucocorticoid Response Elements (GRE) (AID 2282947); settings: HepG2 GRE cis-reporter, Attagene multiplex mRNA; actives raise or lower the signal
Procedure, shortened: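 Transient MRTU transfection of human HepG2 liver cells; cis-regulated reporters report endogenous factors. 24 h dosing → RNA isolation → RT-PCR → 6-FAM primer extension → HpaI cut → CE fragment analysis. Bidirectional fit, DMSO negative control.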

[19] = ATG_M_61_CIS: Attagene CIS-FACTORIAL HepG2 Assay for M61 Transcription Factor (Internal Marker) (AID 2282937); settings: HepG2 Attagene CIS-FACTORIAL M61 internal marker reporter; actives raise or lower the signal
Procedure, shortened: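 Endogenous transcription factor activity in HepG2 is read through transiently transfected cis-element reporter units. After 24 h dosing, RNA undergoes reverse transcription, PCR and primer extension with 6-FAM before capillary electrophoresis; DMSO-referenced bidirectional fit.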

Chain of Transcription factor E2F1 (Homo sapiens) (Q01094 whole entry, looked up): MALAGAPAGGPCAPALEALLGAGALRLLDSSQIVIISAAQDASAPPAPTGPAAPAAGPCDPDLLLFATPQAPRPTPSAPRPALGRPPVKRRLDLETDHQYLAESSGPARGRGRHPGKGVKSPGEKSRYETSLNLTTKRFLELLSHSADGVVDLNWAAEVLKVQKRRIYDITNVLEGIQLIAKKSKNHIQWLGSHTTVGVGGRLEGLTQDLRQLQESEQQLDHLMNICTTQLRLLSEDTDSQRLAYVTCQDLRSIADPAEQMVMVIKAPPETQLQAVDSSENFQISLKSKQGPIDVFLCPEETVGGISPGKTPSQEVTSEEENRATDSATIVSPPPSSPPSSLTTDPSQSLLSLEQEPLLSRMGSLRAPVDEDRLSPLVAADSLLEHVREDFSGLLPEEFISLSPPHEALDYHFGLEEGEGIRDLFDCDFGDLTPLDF
Chain of Bile acid receptor (Homo sapiens) (Q96RI1 whole entry, looked up, the tested form may be a part): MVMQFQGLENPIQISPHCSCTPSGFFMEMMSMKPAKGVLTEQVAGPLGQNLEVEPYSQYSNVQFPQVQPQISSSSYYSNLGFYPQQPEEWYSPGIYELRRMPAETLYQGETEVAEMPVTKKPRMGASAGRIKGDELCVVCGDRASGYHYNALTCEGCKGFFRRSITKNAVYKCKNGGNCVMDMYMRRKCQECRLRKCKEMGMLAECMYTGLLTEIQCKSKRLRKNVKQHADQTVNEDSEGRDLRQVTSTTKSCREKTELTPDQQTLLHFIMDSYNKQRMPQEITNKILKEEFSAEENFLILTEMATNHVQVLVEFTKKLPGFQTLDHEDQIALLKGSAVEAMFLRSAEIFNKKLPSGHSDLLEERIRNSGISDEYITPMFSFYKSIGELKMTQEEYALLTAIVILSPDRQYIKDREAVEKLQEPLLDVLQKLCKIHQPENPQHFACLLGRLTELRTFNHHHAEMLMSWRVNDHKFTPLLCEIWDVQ
Chain of Hepatocyte nuclear factor 3-beta (Homo sapiens) (Q9Y261 whole entry, looked up): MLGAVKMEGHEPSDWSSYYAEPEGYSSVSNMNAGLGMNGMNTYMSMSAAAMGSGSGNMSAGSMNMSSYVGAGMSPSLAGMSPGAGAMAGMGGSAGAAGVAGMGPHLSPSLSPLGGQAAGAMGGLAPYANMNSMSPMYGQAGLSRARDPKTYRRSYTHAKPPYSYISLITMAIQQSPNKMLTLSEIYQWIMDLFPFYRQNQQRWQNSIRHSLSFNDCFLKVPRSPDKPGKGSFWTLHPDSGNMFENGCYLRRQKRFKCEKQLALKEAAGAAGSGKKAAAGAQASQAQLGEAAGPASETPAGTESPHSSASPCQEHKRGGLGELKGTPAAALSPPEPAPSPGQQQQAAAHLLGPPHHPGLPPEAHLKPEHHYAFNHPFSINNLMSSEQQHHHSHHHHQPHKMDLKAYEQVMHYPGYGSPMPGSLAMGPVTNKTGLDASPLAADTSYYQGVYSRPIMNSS

Row | Compound | outcome [1] | outcome [2] | outcome [3] | outcome [4] | outcome [5] | outcome [6] | AC50 [7] | outcome [8] | outcome [9] | outcome [10] | outcome [11] | outcome [12] | outcome [13] | outcome [14] | outcome [15] | outcome [16] | outcome [17] | outcome [18] | outcome [7] | outcome [19]
1 | CCCSP(=S)(OCC)Oc1ccc(SC)cc1 (stereo not drawn) | inactive | inactive | inactive | inactive | inactive | inactive | 7.28 µM (active) | inactive | inactive | inactive | inactive | inactive | inactive | inactive | inactive | inactive |  |  |  | 
2 | O=C(O)COc1cc(Cl)c(Cl)cc1Cl | inactive | inactive | inactive | inactive | inactive | inactive |  | inactive | inactive | inactive | inactive | inactive | inactive | inactive | inactive | inactive | inactive | inactive |  | 
3 | N#Cc1cccnc1 | inactive | inactive | inactive | inactive |  | inactive |  | inactive | inactive | inactive | inactive | inactive | inactive | inactive | inactive | inactive | inactive | inactive | inactive | 
4 | c1ccc2c(c1)Oc1ccccc1O2 | inactive | inactive | inactive | inactive | inactive | inactive |  | inactive | inactive | inactive | inactive | inactive | inactive | inactive | inactive | inactive | inactive | inactive |  | inactive
